Only some compounds are listed: those with a hit (about 11% of all), similar ones and a draw of the others.
SW480 rereplic: A quantitative high throughput screen for small molecules that induce DNA re-replication in SW480 colon adenocarcinoma cells; SW480 DNA re-replication, Hoechst DNA content imaging, 48 h; Potency, µM (series often up to 46.1 µM), usual class: activators; 340,000 compounds, 1.8% hits; further: nearly all actives have a fitted effect of over 55% in size
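DNA re-replication was detected as more nuclei of elevated Hoechst intensity after 48 hr exposure to compound (23 nL pinned per well of 250 cells).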
Gal4-VP16 FLuc: VP16 counterscreen qHTS for inhibitors of ROR gamma transcriptional activity | Drosophila S2 Gal4-VP16 UAS-luciferase, luminescence, 20 h | 310,000 compounds, 3.5% hits | Potency, µM (titrated, usually from 53.6 µM), most hits filed as inhibitors;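 further: Gal4-VP16 expression switched on by copper sulfate through the metallothionein promoter; nearly all actives have a fitted effect of over 50% in size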
IL1B secr inh: qHTS for Inhibitors of Inflammasome Signaling: IL-1-beta AlphaLISA Primary Screen; THP-1 LPS/ATP IL-1B secretion, AlphaLISA, 16 h; active compounds read low; activity change, % at 57.5 µM; 360,000 compounds, 4.7% hits; AID 743279, 2014; in the data active means activity change below about -50%; inconclusive means mostly about -30% to -49%
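THP-1 cells pretreated 1 hr with compounds (up to 57.5 uM final), then stimulated with LPS (250 ng/mL final) plus ATP (1.25 mM final); secreted IL-1B measured by AlphaLISA after 16 hr, decreased signal indicating inhibition.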
MCF10A rereplic: A quantitative high throughput screen for small molecules that induce DNA re-replication in MCF 10a normal breast cells; MCF 10A DNA re-replication, Hoechst nuclear intensity, 48 h; Potency, µM (series often up to 46.1 µM), hits mostly activators; 350,000 compounds, 2.9% hits; further: nearly all actives have a fitted effect of over 50% in size
RORgamma inh: qHTS for inhibitors of ROR gamma transcriptional activity; Drosophila S2 Gal4-RORgamma UAS-luciferase reporter, 20 h; 310,000 compounds, 5.4% hits; Nuclear receptor ROR-gamma (Mus musculus), P51450; Potency, µM (doses to about 53.6 µM), most hits filed as inhibitors; AID 2551, 2010; further: nearly all actives have a fitted effect of over 60% in size
Target sequence (P51450 whole entry, looked up, the tested form may be a part): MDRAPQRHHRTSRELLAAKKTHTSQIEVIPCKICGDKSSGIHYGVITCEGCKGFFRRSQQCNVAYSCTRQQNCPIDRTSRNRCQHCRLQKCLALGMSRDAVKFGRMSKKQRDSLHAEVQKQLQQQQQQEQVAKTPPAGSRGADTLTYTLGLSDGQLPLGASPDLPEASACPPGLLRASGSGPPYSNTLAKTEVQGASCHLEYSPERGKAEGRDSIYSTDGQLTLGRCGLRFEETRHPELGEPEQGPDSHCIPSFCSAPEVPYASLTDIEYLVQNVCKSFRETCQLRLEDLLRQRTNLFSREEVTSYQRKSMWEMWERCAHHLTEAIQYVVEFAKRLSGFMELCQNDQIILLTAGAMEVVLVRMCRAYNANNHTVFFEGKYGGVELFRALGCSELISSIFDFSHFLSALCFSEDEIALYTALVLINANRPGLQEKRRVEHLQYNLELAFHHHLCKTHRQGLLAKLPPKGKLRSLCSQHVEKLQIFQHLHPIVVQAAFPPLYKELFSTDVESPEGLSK
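In this cell-based reporter format, copper sulfate (700 uM final) drives Gal4–ROR gamma fusion expression from a metallothionein promoter in Drosophila Schneider cells; compounds preincubated 1 hr, reporter read after 20 hr at ambient temperature.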
Of the large screens only hits and unclear results are named; the others gave an inactive call; ! = not active in a repeat. Unless noted, the call rests on the fitted dose curve; in most records, active means well fitted curve in the direction sought with a large enough effect; inconclusive means small, poorly fitted or top-dose-only effect, or another doubt; inactive means no such curve, though single readings can be large; an effect the other way counts as inactive or inconclusive.

CCCC(C)(COC(N)=O)COC(=O)NC1CC1 (centres undefined)	none (no result: IL1B secr inh)
Cn1cc(C(=O)OCC(=O)NC2CCCC2)c2ccccc21	none (no result: Gal4-VP16 FLuc, RORgamma inh)
O=C(CNC(=O)c1ccccc1)Nc1ccc(Br)cc1C(=O)c1ccccc1	IL1B secr inh -52
O=[N+]([O-])/C=C/c1c(Cl)cccc1Cl	SW480 rereplic 6.5µM, IL1B secr inh -99, MCF10A rereplic 3.7µM (no result: Gal4-VP16 FLuc, RORgamma inh)
CCC(C)NC(=O)CCC(=O)OC1O[C@H]2OC3(C)CC[C@H]4[C@H](C)CCC(C1C)C24OO3 (some centres undefined)	SW480 rereplic 18µM, IL1B secr inh inconclusive, MCF10A rereplic inconclusive
O=C1NC(=O)C2(Cc3ccccc3N3CCCC32)C(=O)N1c1ccc(Cl)cc1 (centres undefined)	MCF10A rereplic 21µM
O=C(NCc1ccc(C(=O)N2CCC3(CC2)OCCO3)cc1)c1ccc2c(c1)OCO2	none
COc1cc2c(cc1O)C[C@H]1NCCc3cc4c(c-2c31)OCO4	SW480 rereplic inconclusive, Gal4-VP16 FLuc inconclusive, MCF10A rereplic 18µM, RORgamma inh 10µM
S=C=Nc1cccc(C2(N3CCCCC3)CCCCC2)c1	SW480 rereplic inconclusive, IL1B secr inh -54, MCF10A rereplic inconclusive
O=C(Nc1ccc(Cl)c(Cl)c1)O/N=C/c1ccncc1	Gal4-VP16 FLuc inconclusive, IL1B secr inh -94
c1ccc(C2(N3CCCCC3)CCCCC2)cc1	none (no result: Gal4-VP16 FLuc, RORgamma inh)
CC(=O)OC[C@]12CCC(C)=C[C@H]1O[C@@H]1[C@H](O)[C@@H](OC(C)=O)[C@@]2(C)[C@]12CO2	SW480 rereplic inconclusive, Gal4-VP16 FLuc 0.0016µM, IL1B secr inh -106, RORgamma inh 0.032µM
O=c1[nH]c2ccccc2n1C1CCN(Cc2ccc(-c3nc4ccccc4nc3-c3ccccc3)cc2)CC1	none (no result: SW480 rereplic, Gal4-VP16 FLuc, MCF10A rereplic, RORgamma inh)
C=C[C@H]1CN2CC[C@H]1C[C@H]2c1[nH]c2ccccc2c1CCO	none (no result: SW480 rereplic, IL1B secr inh, MCF10A rereplic)
O=P(Nc1cccc(F)c1)(Oc1ccccc1F)Oc1ccccc1F	MCF10A rereplic inconclusive
CN1C2CCCC1CC(=O)C2	none (no result: SW480 rereplic, IL1B secr inh, MCF10A rereplic)
Nc1ncnc2c1ncn2[C@@H]1O[C@H](COP(=O)(O)OP(=O)(O)OP(=O)(O)O)[C@H]2OC3(O[C@H]21)C([N+](=O)[O-])=CC(=[N+]([O-])[O-])C=C3[N+](=O)[O-] (some centres undefined)	none (no result: SW480 rereplic, IL1B secr inh, MCF10A rereplic)
CC1=CC2OC3CC4OC(=O)C=CC=CC(C(C)O)OCC(O)C(C)CC(=O)OCC2(CC1O)C4(C)C31CO1 (centres undefined)	IL1B secr inh -116 (no result: Gal4-VP16 FLuc, RORgamma inh)
Cc1ccc(N2C(=O)NC(=O)C3(Cc4ccccc4N4CCCC43)C2=O)cc1 (centres undefined)	none
Clc1ccc(C[n+]2c(-c3ccccc3)cc(-c3ccccc3)cc2-c2ccccc2)cc1	IL1B secr inh -90, MCF10A rereplic inconclusive (no result: Gal4-VP16 FLuc, RORgamma inh)
O=C1NO[C@H]2[C@@H]1CN[C@@H]2C(=O)O	none (no result: SW480 rereplic, IL1B secr inh, MCF10A rereplic)
COC(=O)[C@]1(C)CC[C@@]2(C)CC[C@@]3(C)C4=CCc5c(cc(O)c(O)c5C)[C@]4(C)CC[C@@]3(C)C2C1 (some centres undefined)	Gal4-VP16 FLuc 16µM, RORgamma inh inconclusive (no result: SW480 rereplic, IL1B secr inh, MCF10A rereplic)
Cc1cc(NC(=O)CCl)nn1C	SW480 rereplic inconclusive, Gal4-VP16 FLuc inconclusive, IL1B secr inh -101, MCF10A rereplic inconclusive
CC(C)(COCC1CO1)COCC1CO1 (centres undefined)	none (no result: SW480 rereplic, IL1B secr inh, MCF10A rereplic)
COc1cc2c(cc1OC)-c1c3c(cc4c1[C@@H](C2)N(C)CC4)OCO3	SW480 rereplic inconclusive, Gal4-VP16 FLuc 13µM, IL1B secr inh -81, MCF10A rereplic inconclusive, RORgamma inh inconclusive
Cc1ccc(N2CCN(C(=O)c3cn(CC4CCCCC4)nn3)C(C)C2)cc1 (centres undefined)	MCF10A rereplic 21µM (no result: Gal4-VP16 FLuc, RORgamma inh)
COc1ccc(CNCCc2ccccc2F)c(OC)c1C	IL1B secr inh -65, MCF10A rereplic inconclusive
CCOC(=O)Cn1cc([N+](=O)[O-])nc1[N+](=O)[O-]	SW480 rereplic 23µM, Gal4-VP16 FLuc 13µM, RORgamma inh 10µM
c1ccc(-c2ccc(C(c3ccccc3)n3ccnc3)cc2)cc1 (centres undefined)	SW480 rereplic inconclusive, Gal4-VP16 FLuc inconclusive, MCF10A rereplic 10µM, RORgamma inh 10µM!
CN(CCS(=O)(=O)c1ccc(Cl)cc1)Cc1cccnc1	SW480 rereplic inconclusive, IL1B secr inh inconclusive, MCF10A rereplic 21µM
CN(C(=O)COC(=O)c1cn(C)c2ccccc12)C1CCCCC1	IL1B secr inh -50 (no result: Gal4-VP16 FLuc, RORgamma inh)
COc1ccc2nc(-c3ccc(CN4CCC(n5c(=O)[nH]c6ccccc65)CC4)cc3)c(-c3ccccc3)nc2c1	IL1B secr inh -61 (no result: SW480 rereplic, Gal4-VP16 FLuc, MCF10A rereplic, RORgamma inh)
O=C(OC1CCN(CCCl)CC1)C(c1ccccc1)c1ccccc1	SW480 rereplic inconclusive, IL1B secr inh -71 (no result: Gal4-VP16 FLuc, RORgamma inh)
C=Cn1ccnc1P(=S)(c1ccc(N(C)C)cc1)c1nccn1C=C	Gal4-VP16 FLuc inconclusive, RORgamma inh 10µM
[O-][Br+2]([O-])O	none (no result: SW480 rereplic, IL1B secr inh, MCF10A rereplic)
Cc1cc(-c2n[nH]c(=S)n2CC(C)C)cs1	Gal4-VP16 FLuc inconclusive, RORgamma inh 5µM
Fc1ccc(CNCCc2ccccc2F)cc1	none
Oc1cc(Cl)ccc1Oc1ccc(Cl)cc1Cl	IL1B secr inh -70, MCF10A rereplic inconclusive
C/C1=C\[C@@H](C)C/C=C/[C@H]2[C@@H]3O[C@]3(C)[C@@H](C)[C@H]3[C@H](Cc4c[nH]c5ccccc45)NC(=O)[C@]32C(=O)/C=C/C(=O)[C@@H]1O	SW480 rereplic 1.2µM, Gal4-VP16 FLuc 11µM, IL1B secr inh -105, MCF10A rereplic 0.73µM, RORgamma inh 5.6µM
CC(=O)OC1CC(OC(C)=O)[C@]2(C)C(CC(OC(C)=O)[C@]3(C)C2CC[C@@]2(C)C(c4ccoc4)C(=O)C4O[C@]432)C1(C)C (some centres undefined)	RORgamma inh inconclusive (no result: SW480 rereplic, IL1B secr inh, MCF10A rereplic)
COCCNCCOc1ccc(C(C)(C)c2ccccc2)cc1	IL1B secr inh -68
CC(C)[C@@]1(NC(=O)[C@@H]2C[C@@H]3c4cccc5[nH]cc(c45)C[C@H]3N(C)C2)O[C@@]2(O)[C@@H]3CCCN3C(=O)[C@H](Cc3ccccc3)N2C1=O	SW480 rereplic 18µM!, Gal4-VP16 FLuc inconclusive, MCF10A rereplic 21µM!, RORgamma inh 2.8µM!
CN=C=S	none (no result: SW480 rereplic, IL1B secr inh, MCF10A rereplic)
CCC(c1nnnn1Cc1ccccc1)N1CCC(n2c(=O)[nH]c3ccccc32)CC1 (centres undefined)	none (no result: SW480 rereplic, Gal4-VP16 FLuc, MCF10A rereplic, RORgamma inh)
